# From article PMC11062922 (Nature Chemical Biology, 2023)
# Like-named read-outs stand apart in the source and are kept apart here.
# Columns and labels:
# Design in all cases: species or system human, MV4-11 + K-562 + COLO205 + SK-N-BE2 + OVCAR-8
# ABL1 = conditions: read-out: apparent Kd, n = 1
# ABL2 = conditions: read-out: apparent Kd, n = 1
# PTK6 = conditions: read-out: apparent Kd, n = 1
# CSNK1A1 = conditions: read-out: apparent Kd, n = 1
# CSNK1E = conditions: read-out: apparent Kd, n = 1
# HCK = conditions: read-out: apparent Kd, n = 1
# SRC = conditions: read-out: apparent Kd, n = 1
# YES1 = conditions: read-out: apparent Kd, n = 1
# ADCK1 = conditions: read-out: apparent Kd, compound concentrations: 100 nM and 1000 nM (sheet 'Samples'), n = 1
# ATM = conditions: read-out: apparent Kd, n = 1
# PRKX = conditions: read-out: apparent Kd, n = 1
# RIOK2 = conditions: read-out: apparent Kd, n = 1
# ROCK2 = conditions: read-out: apparent Kd, n = 1
# RPS6KA4 = conditions: read-out: apparent Kd, n = 1
# MAPK8 = conditions: read-out: apparent Kd, n = 1
# STK3 = conditions: read-out: apparent Kd, n = 1
# PHKG2 = conditions: read-out: apparent Kd, n = 1
# CDK17 = conditions: read-out: apparent Kd; compound concentrations: 100 nM and 1000 nM (sheet 'Samples'), CATDS: 5.1710144175889199E-3; n = 1
# PIK3CD = conditions: read-out: apparent Kd; compound concentrations: 100 nM and 1000 nM (sheet 'Samples'), CATDS: 4.6666042012861897E-2; n = 1
# [1] = compound concentrations:100 nM and 1000 nM (sheet 'Samples')
smiles,measurement,setting,value
Cc1ccc(Nc2ccnc(Nc3ccc4c(c3)CS(=O)(=O)C4)n2)cc1O.Cl [GW579362A],potency estimated from few doses,"ABL1; compound concentrations: 100 nM and 1000 nM (sheet 'Samples'), CATDS: 2.9223994432995299E-2",1.33 µM
same,potency estimated from few doses,"ABL2; compound concentrations: 100 nM and 1000 nM (sheet 'Samples'), CATDS: 4.4791805431594098E-2",0.448 µM
same,potency estimated from few doses,"PTK6; compound concentrations: 100 nM and 1000 nM (sheet 'Samples'), CATDS: 3.01604654859133E-2",1.2 µM
CC(C)N1CCC(n2cnc(-c3ccc(F)cc3)c2-c2ccnc(N)n2)CC1 [SB-223132],potency estimated from few doses,ABL1; [1],1.11 µM
same,potency estimated from few doses,ABL2; [1],0.723 µM
same,potency estimated from few doses,CSNK1A1; [1],0.158 µM
same,potency estimated from few doses,CSNK1E; [1],0.0778 µM
same,potency estimated from few doses,HCK; [1],0.969 µM
same,potency estimated from few doses,PTK6; [1],1.39 µM
same,potency estimated from few doses,SRC; [1],0.964 µM
same,potency estimated from few doses,YES1; [1],0.758 µM
CN(c1ccc(NC(=O)N2CCN(CCCN3CCOCC3)CC2)cc1)c1ccnc(Nc2ccc(CS(C)(=O)=O)cc2)n1.Cl [GW830899A],potency estimated from few doses,"ABL1; compound concentrations: 100 nM and 1000 nM (sheet 'Samples'), CATDS: 2.13093198764688E-2",1.3 µM
same,potency estimated from few doses,ADCK1; CATDS: 2.5462418576412099E-2,0.867 µM
Cl.Nc1c(C(=O)c2cccc(C#CCN3CCCCC3)c2)cnn1-c1ccc(F)cc1 [RO1154461-001],potency estimated from few doses,"ABL1; compound concentrations: 100 nM and 1000 nM (sheet 'Samples'), CATDS: 1.29854856136426E-2",0.806 µM
same,potency estimated from few doses,"ABL2; compound concentrations: 100 nM and 1000 nM (sheet 'Samples'), CATDS: 1.9255632348685402E-2",0.323 µM
same,potency estimated from few doses,"ATM; compound concentrations: 100 nM and 1000 nM (sheet 'Samples'), CATDS: 2.8189903331148802E-2",0.161 µM
same,potency estimated from few doses,"HCK; compound concentrations: 100 nM and 1000 nM (sheet 'Samples'), CATDS: 1.18075673820272E-2",1.06 µM
same,potency estimated from few doses,"PTK6; compound concentrations: 100 nM and 1000 nM (sheet 'Samples'), CATDS: 1.35601917152245E-2",0.717 µM
same,potency estimated from few doses,"SRC; compound concentrations: 100 nM and 1000 nM (sheet 'Samples'), CATDS: 1.30987485498882E-2",0.787 µM
same,potency estimated from few doses,"YES1; compound concentrations: 100 nM and 1000 nM (sheet 'Samples'), CATDS: 1.4471532311659799E-2",0.608 µM
Cc1cccc(-c2nc(Nc3ccncc3)c3sccc3n2)n1 [GW869641X],potency estimated from few doses,CSNK1E; [1],0.418 µM
NCCNS(=O)(=O)c1ccc(-c2ccnc3[nH]ccc23)cc1 [GSK977617A],potency estimated from few doses,ABL1; [1],0.681 µM
same,potency estimated from few doses,ABL2; [1],0.277 µM
same,potency estimated from few doses,ATM; [1],0.295 µM
same,potency estimated from few doses,HCK; [1],0.765 µM
same,potency estimated from few doses,PRKX; [1],0.487 µM
same,potency estimated from few doses,RIOK2; [1],1.17 µM
same,potency estimated from few doses,ROCK2; [1],0.0973 µM
same,potency estimated from few doses,RPS6KA4; [1],0.588 µM
same,potency estimated from few doses,SRC; [1],0.589 µM
same,potency estimated from few doses,YES1; [1],0.518 µM
CNC(=O)c1ccccc1Nc1nc(Nc2ccc(N3CCOCC3)cc2)ncc1Cl.Cl [GSK1576028A],potency estimated from few doses,ABL1; [1],1.64 µM
same,potency estimated from few doses,HCK; [1],0.676 µM
same,potency estimated from few doses,MAPK8; [1],0.0884 µM
same,potency estimated from few doses,PTK6; [1],0.297 µM
same,potency estimated from few doses,RIOK2; [1],2.14 µM
same,potency estimated from few doses,RPS6KA4; [1],0.427 µM
same,potency estimated from few doses,SRC; [1],1.28 µM
same,potency estimated from few doses,STK3; [1],1.27 µM
same,potency estimated from few doses,YES1; [1],0.322 µM
CCn1c(-c2nonc2N)nc2c(C#CCN)ncc(OCCCN)c21.O=C(O)C(F)(F)F [GSK561866B],potency estimated from few doses,"ROCK2; compound concentrations: 100 nM and 1000 nM (sheet 'Samples'), CATDS: 8.7160231406383598E-2",0.858 µM
O=C1N=C(NCCc2ccc(Cl)cc2)S/C1=C\c1ccc2ncccc2c1 [RO4498479-000],potency estimated from few doses,"ABL1; compound concentrations: 100 nM and 1000 nM (sheet 'Samples'), CATDS: 1.01576334348417E-2",0.536 µM
same,potency estimated from few doses,"ABL2; compound concentrations: 100 nM and 1000 nM (sheet 'Samples'), CATDS: 1.7069961948359198E-2",0.201 µM
same,potency estimated from few doses,"HCK; compound concentrations: 100 nM and 1000 nM (sheet 'Samples'), CATDS: 1.17279601666646E-2",0.393 µM
same,potency estimated from few doses,"PHKG2; compound concentrations: 100 nM and 1000 nM (sheet 'Samples'), CATDS: 8.2148610451916008E-3",0.932 µM
same,potency estimated from few doses,"PRKX; compound concentrations: 100 nM and 1000 nM (sheet 'Samples'), CATDS: 9.1029786610764794E-3",0.7 µM
same,potency estimated from few doses,"PTK6; compound concentrations: 100 nM and 1000 nM (sheet 'Samples'), CATDS: 1.2314432114231401E-2",0.357 µM
same,potency estimated from few doses,"RPS6KA4; compound concentrations: 100 nM and 1000 nM (sheet 'Samples'), CATDS: 7.6189107816006501E-3",1.19 µM
same,potency estimated from few doses,"SRC; compound concentrations: 100 nM and 1000 nM (sheet 'Samples'), CATDS: 1.16822109686501E-2",0.396 µM
same,potency estimated from few doses,"YES1; compound concentrations: 100 nM and 1000 nM (sheet 'Samples'), CATDS: 1.22768983688542E-2",0.359 µM
Cc1ccc2c(-c3ccncc3)c(-c3ccc(F)cc3)nn2c1.Cl [GW461484A],potency estimated from few doses,ABL1; [1],1.22 µM
same,potency estimated from few doses,ABL2; [1],0.571 µM
same,potency estimated from few doses,ATM; [1],0.262 µM
same,potency estimated from few doses,CSNK1E; [1],0.673 µM
same,potency estimated from few doses,HCK; [1],0.755 µM
same,potency estimated from few doses,PHKG2; [1],1.6 µM
same,potency estimated from few doses,PTK6; [1],0.871 µM
same,potency estimated from few doses,SRC; [1],0.593 µM
same,potency estimated from few doses,YES1; [1],0.556 µM
Cn1ncc2c(N)ncnc21 [SKF-18267],potency estimated from few doses,"ABL1; compound concentrations: 100 nM and 1000 nM (sheet 'Samples'), CATDS: 4.5890401321851898E-3",0.972 µM
same,potency estimated from few doses,"ABL2; compound concentrations: 100 nM and 1000 nM (sheet 'Samples'), CATDS: 5.0197498438992799E-3",0.808 µM
same,potency estimated from few doses,ADCK1; CATDS: 5.0791005267813499E-3,0.789 µM
same,potency estimated from few doses,"ATM; compound concentrations: 100 nM and 1000 nM (sheet 'Samples'), CATDS: 1.5157721070637E-2",0.152 µM
same,potency estimated from few doses,CDK17,0.762 µM
same,potency estimated from few doses,"CSNK1A1; compound concentrations: 100 nM and 1000 nM (sheet 'Samples'), CATDS: 5.1324512690416697E-3",0.773 µM
same,potency estimated from few doses,"CSNK1E; compound concentrations: 100 nM and 1000 nM (sheet 'Samples'), CATDS: 4.2831601683339304E-3",1.13 µM
same,potency estimated from few doses,"HCK; compound concentrations: 100 nM and 1000 nM (sheet 'Samples'), CATDS: 4.5358126876330496E-3",0.997 µM
same,potency estimated from few doses,"MAPK8; compound concentrations: 100 nM and 1000 nM (sheet 'Samples'), CATDS: 3.9571355950897801E-3",1.37 µM
same,potency estimated from few doses,"PHKG2; compound concentrations: 100 nM and 1000 nM (sheet 'Samples'), CATDS: 4.3394023432843602E-3",1.1 µM
same,potency estimated from few doses,PIK3CD,0.0408 µM
same,potency estimated from few doses,"PTK6; compound concentrations: 100 nM and 1000 nM (sheet 'Samples'), CATDS: 4.9971490936353098E-3",0.815 µM
same,potency estimated from few doses,"RIOK2; compound concentrations: 100 nM and 1000 nM (sheet 'Samples'), CATDS: 5.3875103826164002E-3",0.705 µM
same,potency estimated from few doses,"ROCK2; compound concentrations: 100 nM and 1000 nM (sheet 'Samples'), CATDS: 4.7820751865343299E-3",0.891 µM
same,potency estimated from few doses,"RPS6KA4; compound concentrations: 100 nM and 1000 nM (sheet 'Samples'), CATDS: 4.17505153349991E-3",1.2 µM
same,potency estimated from few doses,"SRC; compound concentrations: 100 nM and 1000 nM (sheet 'Samples'), CATDS: 7.2051481672215003E-3",0.429 µM
same,potency estimated from few doses,"STK3; compound concentrations: 100 nM and 1000 nM (sheet 'Samples'), CATDS: 4.2986396089691199E-3",1.12 µM
same,potency estimated from few doses,"YES1; compound concentrations: 100 nM and 1000 nM (sheet 'Samples'), CATDS: 6.9300225951379104E-3",0.456 µM
COc1cccc2c(-c3ccncc3)c(-c3ccc(F)cc3)nn12 [GW468513X],potency estimated from few doses,"CSNK1A1; compound concentrations: 100 nM and 1000 nM (sheet 'Samples'), CATDS: 4.67055815056669E-2",0.666 µM
same,potency estimated from few doses,"CSNK1E; compound concentrations: 100 nM and 1000 nM (sheet 'Samples'), CATDS: 8.4108879944504403E-2",0.14 µM
same,potency estimated from few doses,"MAPK8; compound concentrations: 100 nM and 1000 nM (sheet 'Samples'), CATDS: 3.7375924419407701E-2",1.75 µM
CCn1c(-c2nonc2N)nc2c(C#CC(C)(C)O)nc(OC[C@@H](N)c3ccccc3)cc21 [GSK938890A],potency estimated from few doses,"PRKX; compound concentrations: 100 nM and 1000 nM (sheet 'Samples'), CATDS: 0.16139090072401199",0.0366 µM
same,potency estimated from few doses,"ROCK2; compound concentrations: 100 nM and 1000 nM (sheet 'Samples'), CATDS: 5.36427183140821E-2",1.16 µM
